Experimental findings from PubChem BioAssay (Tox21) are described below.

The nature of test [1]: Nuclear factor erythroid 2-related factor 2/antioxidant responsive element (Nrf2/ARE) small molecule agonists: qHTS cell viability counter screen in human keratinocytes (AID 1919968; active = well fitted curve in the direction sought with a large enough effect in the repeat runs; an effect the other way counts as inactive or inconclusive; also: nearly all actives have a fitted effect of over 55% in size; also: potency is read from the fitted curve at half-maximal effect). In outline:
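Stably transfected HaCaT (KeratinoSens), 1,500/well. Test agents in DMSO were applied for 23 h, 37 C/5% CO2. CellTiter-Fluor was incubated 1 h before the fluorescence read.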
A general note: Quantitative high-throughput screening tests each substance at several concentrations.

The target of test [2] is Gonadotropin-releasing hormone receptor (Homo sapiens) (UniProt P30968). The test is described as follows: Human gonadotropin-releasing hormone receptor (GnRHR) small molecule agonists, calcium flux assay in GnRHR-HEK293 cells (AID 1920063). Also: nearly all actives have a fitted effect of over 35% in size. The procedure, abridged: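 Stable human GnRHR HEK293 line. 18 h plating, then calcium dye for 1 h at 37 C. Agonist-mode compound addition from DMSO stocks; fluorescence monitored 3 min.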
Chain of Gonadotropin-releasing hormone receptor (Homo sapiens) (P30968 whole entry, looked up): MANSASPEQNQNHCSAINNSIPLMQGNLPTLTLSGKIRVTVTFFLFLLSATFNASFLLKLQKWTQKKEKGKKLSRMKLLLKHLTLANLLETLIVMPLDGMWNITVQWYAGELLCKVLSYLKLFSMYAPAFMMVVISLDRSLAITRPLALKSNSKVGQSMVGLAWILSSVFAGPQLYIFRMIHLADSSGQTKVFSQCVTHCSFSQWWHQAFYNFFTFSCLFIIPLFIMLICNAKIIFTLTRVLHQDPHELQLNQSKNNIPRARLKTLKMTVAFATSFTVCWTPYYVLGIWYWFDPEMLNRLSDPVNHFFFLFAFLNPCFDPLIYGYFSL
In general terms: Calcium flux is commonly read through the fluorescence of an indicator in the cells.

Test [3] has as its target KiSS-1 receptor (Homo sapiens) (UniProt Q969F8). The test is described as follows: Human kisspeptin (KISS1R) small molecule agonists, calcium flux assay in KISS1R-HEK293 cells (AID 1920064; active = well fitted curve in the direction sought with a large enough effect in the repeat runs; an effect the other way counts as inactive or inconclusive). The procedure, abridged:
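After overnight (18 h) culture at 37 C/5% CO2, human KISS1R-HEK293 cells received calcium dye for 1 h, then test compound; emission at 540 nm (excitation 480 nm) was tracked for 3 min.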

A short description of test [4]: G protein-coupled receptor (GPCR) small molecule agonists, calcium flux assay: HEK293 wild type cell line counter screen (AID 1920065). The procedure, abridged:
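Following 18 h incubation at 37 C/5% CO2, plates got calcium dye for 1 h; compounds, ATP or DMSO were then pinned in and fluorescence followed kinetically (480/540 nm).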

The nature of test [5]: p53 small molecule agonists, cell-based qHTS assay with human liver microsomes (AID 1963577).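 Also: p53 response element beta-lactamase reporter cells with liver microsomes plus NADPH.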 In outline:
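With metabolic activation: human liver microsomes (0.5 mg/mL final) plus NADPH (0.5 mg/mL final) added alongside compounds to p53RE-bla cells; 16 h 37 C exposure; beta-lactamase read by LiveBLAzer fluorescence.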

Test [6] can be described thus: p53 small molecule agonists, cell-based qHTS assay with rat liver microsomes (AID 1963578). The procedure, abridged: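 Metabolic activation by rat liver microsomes and NADPH, each 0.5 mg/mL final, added right after compounds to p53RE-bla reporter cells (4,000/well, plated 5 h earlier). 16 h at 37 C, then LiveBLAzer substrate for 2 h at room temperature in the dark; fluorescence read-out.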

Test [7] in a line: p53 small molecule agonists, cell-based qHTS assay with human liver microsomes: qHTS cell viability counter screen (AID 1963579). Also: nearly all actives have a fitted effect of over 45% in size. Also: potency is read from the fitted curve at half-maximal effect. In outline:
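Metabolic activation used human liver microsomes and NADPH, both 0.5 mg/mL final, over 16 hours at 37 C on p53RE-bla cells (4,000/well). Cytotoxicity measured by CellTiter-Glo luminescence, 30 min at room temperature.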

Test [8] in a line: p53 small molecule agonists, cell-based qHTS assay with rat liver microsomes: qHTS cell viability counter screen (AID 1963580). Also: nearly all actives have a fitted effect of over 45% in size. The procedure, abridged: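 Counter screen for cytotoxicity under metabolic activation: rat liver microsomes and NADPH, 0.5 mg/mL final each, added with compounds to p53RE-bla HCT-116 cells; 16 h at 37 C, then ATP luminescence read.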
Test [9] in a line: p53 small molecule agonists, cell-based qHTS assay: qHTS cell viability counter screen (AID 1963581). Also: nearly all actives have a fitted effect of over 45% in size. Also: potency is read from the fitted curve at half-maximal effect. The procedure, abridged:
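qHTS counter screen: 16 h compound exposure at 37 C of p53RE-bla HCT-116 cells (4,000 per well, seeded 5 h prior), cell viability by ATP luminescence.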

Test [10] in a line: p53 small molecule agonists, cell-based qHTS assay (AID 1963582; active = well fitted activation curve with a large enough effect in the signal ratio in the repeat runs, not every such curve was filed as active; the % refers to the signal ratio). In outline: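 Measured: fluorescence from cleaved LiveBLAzer substrate. System: p53RE-bla cells, 16 h compound treatment at 37 C, 2 h substrate step at room temperature.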
In test [11] the target is 5-hydroxytryptamine receptor 2A (Homo sapiens) (UniProt P28223). The test is described as follows: 5-hydroxytryptamine receptor 2A (HTR2A) small molecule antagonists, cell-based qHTS assay (AID 1963586). Also: nearly all actives have a fitted effect of over 45% in size. Also: potency is read from the fitted curve at half-maximal effect. The procedure, abridged:
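CHO cells stably expressing human HTR2A were plated for 18 h at 37 C, then loaded with calcium dye for 1 h. Compounds were preincubated 5 min at room temperature before DOI (4 nM solution) was added. Kinetic fluorescence was read for 3 min.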

Test [12] shares this target. The test is described as follows: 5-hydroxytryptamine receptor 2A (HTR2A) small molecule agonists, cell-based qHTS assay (AID 1963587). Also: nearly all actives have a fitted effect of over 30% in size. Also: potency is read from the fitted curve at half-maximal effect. The procedure, abridged:
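HTR2A-CHO cells, plated 18 h at 37 C/5% CO2, dye-loaded 1 h at 37 C; compounds in DMSO added by pin tool (agonist mode). Intracellular calcium flux read as kinetic fluorescence on FDSS over 2 min at 1 s intervals.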

Test [13] deals with Muscarinic acetylcholine receptor M1 (Homo sapiens) (UniProt P11229). The test is described as follows: Cholinergic receptor muscarinic 1 (CHRM1) small molecule antagonists, cell-based qHTS assay (AID 1963588). Also: nearly all actives have a fitted effect of over 40% in size. Also: potency is read from the fitted curve at half-maximal effect. The procedure, abridged: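 Compounds were tested at 15 concentrations in three independent runs. Dye-loaded CHRM1-CHO cells were exposed 5 min at room temperature before stimulation by acetylcholine added at 50nM. Intracellular calcium was read kinetically on FDSS for 3 min.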
Chain of Muscarinic acetylcholine receptor M1 (Homo sapiens) (P11229 whole entry, looked up): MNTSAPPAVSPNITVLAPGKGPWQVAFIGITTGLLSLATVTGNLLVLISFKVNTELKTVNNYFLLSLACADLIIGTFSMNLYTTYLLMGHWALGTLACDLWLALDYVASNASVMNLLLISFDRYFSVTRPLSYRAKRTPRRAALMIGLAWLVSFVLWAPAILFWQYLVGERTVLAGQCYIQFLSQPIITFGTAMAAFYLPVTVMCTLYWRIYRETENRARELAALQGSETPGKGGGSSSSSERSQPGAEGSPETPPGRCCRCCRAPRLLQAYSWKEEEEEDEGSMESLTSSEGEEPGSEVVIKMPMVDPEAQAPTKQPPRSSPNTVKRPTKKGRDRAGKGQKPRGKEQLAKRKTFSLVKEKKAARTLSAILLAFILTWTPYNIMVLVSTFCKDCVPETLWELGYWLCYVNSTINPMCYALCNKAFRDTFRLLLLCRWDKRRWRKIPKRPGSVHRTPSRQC

Test [14] has the same target. The test is described as follows: Cholinergic receptor muscarinic 1 (CHRM1) small molecule agonists, cell-based qHTS assay (AID 1963589). Also: nearly all actives have a fitted effect of over 35% in size. In outline:
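Kinetic fluorescence (1 s intervals) of calcium-sensitive dye in human M1 CHO cells after compound addition; cells pre-incubated 18 h at 37 C/5% CO2 and dye-loaded 1 h.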

The nature of test [15]: cAMP Responsive Elements (CRE) small molecule agonists, cell-based qHTS assay (AID 1963590). The procedure, abridged: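 Test agents in DMSO were incubated 3 h at 37 C/5% CO2 with CRE-bla HEK 293T cells seeded 18 h earlier; LiveBLAzer B/G FRET substrate was added and read after 2 h at room temperature.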
The nature of test [16]: cAMP Responsive Elements (CRE) small molecule antagonists, cell-based qHTS assay (AID 1963591; active = well fitted inhibition curve with a large enough effect in the signal ratio in the repeat runs, not every such curve was filed as active; the % refers to the signal ratio). In outline: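 Reporter line CRE-bla HEK 293T in dialyzed-FBS DMEM; cells preincubated 18 h, treated 3 h with compound plus NKH477 (0.25 uM final); LiveBLAzer FRET, 2 h RT.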
The target in test [17] is Beta-2 adrenergic receptor (Homo sapiens) (UniProt P07550). The test is described as follows: Adrenergic beta2 receptor (ADRB2) small molecule antagonists, cell-based qHTS assay (AID 1963592). Also: series mostly up to about 92 µM; nearly all actives have a fitted effect of over 50% in size. In outline: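 Assay format: CHO-ADRB2 cells, 18-20hr seeding at 37C/5% CO2, then compound plus 1nM isoproterenol agonist mix for 0.5hr RT. Homogeneous time-resolved fluorescence cAMP detection after 1hr, expressed as 665/615 nm ratio.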
Chain of Beta-2 adrenergic receptor (Homo sapiens) (P07550 whole entry, looked up): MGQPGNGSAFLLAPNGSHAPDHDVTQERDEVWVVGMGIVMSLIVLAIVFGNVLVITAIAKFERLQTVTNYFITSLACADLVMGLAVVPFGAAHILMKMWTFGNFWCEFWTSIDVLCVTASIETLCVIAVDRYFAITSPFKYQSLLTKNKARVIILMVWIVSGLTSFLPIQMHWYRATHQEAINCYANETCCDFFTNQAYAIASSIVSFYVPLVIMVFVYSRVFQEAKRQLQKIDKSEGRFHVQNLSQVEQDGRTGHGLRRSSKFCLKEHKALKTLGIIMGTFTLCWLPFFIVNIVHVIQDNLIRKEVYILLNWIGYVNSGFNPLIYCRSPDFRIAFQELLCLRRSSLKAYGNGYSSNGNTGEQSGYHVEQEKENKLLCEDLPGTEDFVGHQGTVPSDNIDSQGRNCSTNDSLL

The target is the same in test [18]. Kind of test: Adrenergic beta2 receptor (ADRB2) small molecule agonists, cell-based qHTS assay (AID 1963593).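 Also: CHO cells stably overexpressing human ADRB2.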 In outline:
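CHO cells stably over-expressing ADRB2 were plated overnight at 37C, then dosed with compounds plus a stimulation mix containing 100uM IBMX and 25uM Ro-20-1724 for 0.5hr at room temperature. cAMP was measured by HTRF competition, 1hr.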

For test [19], the target named is D(2) dopamine receptor (Homo sapiens) (UniProt P14416). The test is described as follows: Dopamine D2 receptor (DRD2) small molecule agonists, cell-based qHTS assay (AID 1963594). Also: nearly all actives have a fitted effect of over 35% in size. The procedure, abridged:
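HEK293 cells stably expressing DRD2 were cultured 24 h at 37 C, then given Ro20-1724 (0.1 mM final) and compounds for 10 min at room temperature. NKH477 (200nM) was then added for 30 min. cAMP was read by HTRF.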

The target is the same in test [20]. Kind of test: Dopamine D2 receptor (DRD2) small molecule antagonists, cell-based qHTS assay (AID 1963595; active = well fitted inhibition curve with a large enough effect in the signal ratio in the repeat runs, with a control signal flat; the % refers to the signal ratio; also: potency is read from the fitted curve at half-maximal effect). The procedure, abridged:
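Antagonist mode in DRD2-HEK293 cells: after compound addition with 0.1 mM Ro20-1724, cells received quinpirole (12 nM) and NKH477 (200 nM) for 30 min at room temperature; HTRF cAMP read after 1 h detection.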

“And” between values parts separate entries of the source, which are not always exact repeats. Equal entries are not always repeated. Records with an inconclusive call do not appear. Where a structure was tested more than once in an assay, its records may differ in their call. The source made the active and inactive calls. Unless noted, calls follow the shape of the full dose curve.

Chain of KiSS-1 receptor (Homo sapiens) (Q969F8 whole entry, looked up): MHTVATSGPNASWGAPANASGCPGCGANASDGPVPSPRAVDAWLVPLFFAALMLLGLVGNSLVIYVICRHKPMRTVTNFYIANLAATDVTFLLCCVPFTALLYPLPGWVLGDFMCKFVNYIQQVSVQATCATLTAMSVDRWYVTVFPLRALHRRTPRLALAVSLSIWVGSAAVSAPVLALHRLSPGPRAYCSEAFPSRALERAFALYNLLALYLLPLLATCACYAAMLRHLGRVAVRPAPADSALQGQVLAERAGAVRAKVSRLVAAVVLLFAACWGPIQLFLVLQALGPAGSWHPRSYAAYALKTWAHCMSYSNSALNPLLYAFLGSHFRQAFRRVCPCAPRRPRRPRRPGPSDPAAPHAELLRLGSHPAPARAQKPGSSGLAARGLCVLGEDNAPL
Chain of D(2) dopamine receptor (Homo sapiens) (P14416 whole entry, looked up): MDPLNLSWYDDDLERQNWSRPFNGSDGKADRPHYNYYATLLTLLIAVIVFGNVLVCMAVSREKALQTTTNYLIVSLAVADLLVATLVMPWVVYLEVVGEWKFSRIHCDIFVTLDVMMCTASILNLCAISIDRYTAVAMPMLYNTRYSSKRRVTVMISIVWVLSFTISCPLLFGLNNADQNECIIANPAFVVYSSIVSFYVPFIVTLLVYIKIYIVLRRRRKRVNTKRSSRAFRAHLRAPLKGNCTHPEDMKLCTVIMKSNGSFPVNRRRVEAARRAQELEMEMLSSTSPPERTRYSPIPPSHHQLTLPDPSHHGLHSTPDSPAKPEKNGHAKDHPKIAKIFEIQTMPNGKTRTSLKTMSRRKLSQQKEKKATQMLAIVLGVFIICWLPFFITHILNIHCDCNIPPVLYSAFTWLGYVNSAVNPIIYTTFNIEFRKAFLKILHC
Chain of 5-hydroxytryptamine receptor 2A (Homo sapiens) (P28223 whole entry, looked up): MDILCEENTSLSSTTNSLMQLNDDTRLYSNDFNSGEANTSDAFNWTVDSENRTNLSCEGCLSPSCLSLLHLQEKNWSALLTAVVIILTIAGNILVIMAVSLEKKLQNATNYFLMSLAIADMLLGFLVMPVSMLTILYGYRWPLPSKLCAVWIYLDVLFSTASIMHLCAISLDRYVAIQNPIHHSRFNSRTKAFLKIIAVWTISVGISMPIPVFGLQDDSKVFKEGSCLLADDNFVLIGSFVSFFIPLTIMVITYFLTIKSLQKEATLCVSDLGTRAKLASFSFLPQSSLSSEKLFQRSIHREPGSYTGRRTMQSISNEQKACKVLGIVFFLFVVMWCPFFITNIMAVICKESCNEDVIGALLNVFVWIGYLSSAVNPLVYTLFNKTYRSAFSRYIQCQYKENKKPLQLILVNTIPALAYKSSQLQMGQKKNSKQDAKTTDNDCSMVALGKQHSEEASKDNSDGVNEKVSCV

As for `C1N2CN3CN1CN(C2)C3`, the Potency entry in test [1], in test [2], in test [3], in [4], in test [5] and in test [6] was “inactive” each time. Further, the Potency entry in test [7], in test [8], in test [9], in test [10], in test [11] and in [12] was “inactive” in each case. Also, the Potency entry in test [13], in test [14], in test [15], in test [16], in test [17] and in [18] was “inactive” each time. Besides, the Potency result in test [19] and in test [20] was “inactive” throughout.

With `CC(C)=CCO`, the Potency result in [1], in [3], in [5], in test [6], in test [7] and in test [8] was “inactive” throughout. Moreover, the Potency entry in test [9], in [10], in test [11], in test [12], in test [13] and in [14] was “inactive” in each case. In addition, the Potency entry in [15], in test [16], in [17], in test [18], in [19] and in [20] was “inactive” throughout.

For `C=C(C#N)C(=O)OCC`, the Potency result in test [1], in test [2], in test [3], in test [4], in test [5] and in test [6] was “inactive” each time. The Potency result in test [7], in test [8], in [9], in [10], in test [11] and in [12] was “inactive” each time. Also, the Potency entry in test [13], in [14], in test [15], in test [16], in [17] and in test [18] was “inactive” in each case. Moreover, in test [19], the Potency entry was “inactive”.

`C#C[C@]1(O)CC[C@H]2[C@@H]3CCc4cc(OC)ccc4[C@H]3CC[C@@]21C`: the Potency entry in test [1], in [5], in test [6], in test [7], in test [8] and in test [9] was “inactive” throughout. Also, the Potency result in test [10], in [15], in test [16], in [17], in [19] and in test [20] was “inactive” in each case.

As for `CC(=O)CCc1ccccc1`, the Potency result in [1], in test [3], in test [4], in test [6], in [7] and in test [8] was “inactive” throughout. In addition, the Potency result in [9], in test [10], in [12], in test [13], in test [14] and in test [15] was “inactive” in each case. Moreover, the Potency result in [16], in test [17], in test [18], in test [19] and in [20] was “inactive” in each case.

For `O=C(c1ccc(O)cc1)c1ccc(O)cc1O`, the Potency entry in [1], in test [3], in [4], in test [5], in test [6] and in [7] was “inactive” throughout. For the same compound, the Potency entry in test [8], in test [9], in test [12], in test [13], in test [14] and in test [16] was “inactive” throughout. Besides, the Potency result in [17] and in [20] was “inactive” throughout.

In the case of `Nc1ccc2c(c1)C(=O)c1ccccc1C2=O`, the Potency result in [1], in test [3], in [5], in test [6], in test [8] and in test [9] was “inactive” in each case. Moreover, the Potency result in test [10], in test [11], in [12], in [13], in test [14] and in test [16] was “inactive” in each case. Moreover, the Potency result in test [17] is “inactive”. Moreover, in test [7], the Potency entry was “inactive and 4.08 µM (active)”.

Consider `CC(C)=CCC/C(C)=C\CO`, for which the Potency result in [1], in test [3], in test [4], in [5], in test [6] and in test [7] was “inactive” in each case. The Potency result in [8], in test [9], in test [10], in [15], in test [16] and in [17] was “inactive” each time. Besides, the Potency entry in test [18], in test [19] and in test [20] was “inactive” each time.

Regarding `CCCCCCCCCCCC[N+](C)(C)Cc1ccccc1`, the Potency was 23.9 µM (active) and 29.7 µM (active) and 11.9 µM (active) in [1]; 44.9 µM (active) and 49.7 µM (active) and 19.9 µM (active) in [7]; 49.7 µM (active) and 22.3 µM (active) in test [9]; 1.3 µM (active) and inactive and 16.3 µM (active) in test [11]; 48 µM (active) in test [12]; 1.02 µM (active) and 650 nM (active) in [13]. The Potency entry in test [20] is “inactive and 59.2 µM (active) and 29.8 µM (active)”. Besides, the Potency entry in [3], in test [8], in [14], in [17] and in test [19] was “inactive” each time.
